According to PubChem BioAssay:
Values without a mark were called inactive.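 Rule for the calls: active = fluorescence slope after compound addition differing from the mean of all screened samples at 99.7% confidence, in either direction; inactive = the rest.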

These compounds were tested against Alpha-2C adrenergic receptor (Homo sapiens) (UniProt P18825) (assay: modulators of alpha2C/GIRK thallium flux, primary screen, cell-based, HEK293 alpha2C/GIRK1/2 (AID 624;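 note: slope of fluorescence ratio to pre-addition baseline per second over 15 to 24 s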)). Settings: thallium flux BTC fluorescence, at 10 µM, actives lie on both sides.
Chain of Alpha-2C adrenergic receptor (Homo sapiens) (P18825 whole entry, looked up): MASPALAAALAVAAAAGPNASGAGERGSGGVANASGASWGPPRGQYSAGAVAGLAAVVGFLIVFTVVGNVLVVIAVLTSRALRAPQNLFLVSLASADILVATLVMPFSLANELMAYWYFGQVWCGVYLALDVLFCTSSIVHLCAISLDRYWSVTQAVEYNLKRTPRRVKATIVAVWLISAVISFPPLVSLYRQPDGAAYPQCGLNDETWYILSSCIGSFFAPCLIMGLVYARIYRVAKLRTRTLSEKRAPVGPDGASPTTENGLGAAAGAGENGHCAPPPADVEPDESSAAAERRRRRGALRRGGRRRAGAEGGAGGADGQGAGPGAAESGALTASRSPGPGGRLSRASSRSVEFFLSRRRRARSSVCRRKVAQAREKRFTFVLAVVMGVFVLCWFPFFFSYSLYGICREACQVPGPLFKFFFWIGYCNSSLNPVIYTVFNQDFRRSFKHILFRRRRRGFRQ

**Q.** With `O=C(c1ccc(=O)oc1)N1CCN(c2ccc(F)cc2)CC1` as the compound, how does the slope read?
**A.** 0.00509

**Q.** With `CC(C)(C)C1=Nn2c(nnc2-c2ccco2)SC1` as the compound, how does the slope read?
**A.** 0.00705

**Q.** With `COc1cc(OC)cc(C(=O)N2CCC(N3CCCCCC3)CC2)c1` as the compound, how does the slope read?
**A.** 0.00559

**Q.** `COc1cc(=O)n2c(-c3ccccc3)csc2n1` was tested. Which slope did it give?
**A.** 0.00547

**Q.** Which slope does the source give for `COc1ccccc1OCC(=O)Nc1ccc(S(=O)(=O)Nc2cc(C)nc(C)n2)cc1` here?
**A.** 0.0043

**Q.** With `COCCCNC(=O)c1c(N)n(/N=C/c2cccs2)c2nc3ccccc3nc12` as the compound, how does the slope read?
**A.** 0.00731

**Q.** With `CCOC(=O)CNS(=O)(=O)c1cc(-c2nn(C)c(=O)c3ccccc23)ccc1C` as the compound, how does the slope read?
**A.** 0.00449

**Q.** How did the slope turn out when `N#CC1=C(SCc2ccccc2)NC2=C(C(=O)CCC2)C1c1ccc2c(c1)OCO2` (stereo unspecified) was run?
**A.** 0.0074

**Q.** For `CCOC(=O)c1[nH]c2cc3c(cc2c1NC(=O)CN1CCc2ccccc2C1)OCO3`, which slope is on record?
**A.** 0.00381

**Q.** With `CCOC(=O)c1ccc(NC(=O)CCC(CC)C(=O)O)cc1` (stereo unspecified) as the compound, how does the slope read?
**A.** 0.00545

**Q.** With `CCOC(=O)CSc1nc2ccccc2c(=O)n1C` as the compound, how does the slope read?
**A.** 0.00573

**Q.** `CC(O)Cn1ccccc1=N` (stereo unspecified) was tested. Which slope did it give?
**A.** 0.00523

**Q.** `CC1CN(C2CCN(S(=O)(=O)Cc3ccccc3)CC2)CC(C)O1` (stereo unspecified) was tested. Which slope did it give?
**A.** 0.00538

**Q.** How did the slope turn out when `CN1CCN(c2ncnc3c2[nH]c2ccc(F)cc23)CC1` was run?
**A.** 0.00525

**Q.** With `COc1cc(-c2nn3c(C4CCCCC4)nnc3s2)cc(OC)c1OC` as the compound, how does the slope read?
**A.** 0.00564

**Q.** For `O=C1OC(Nc2ccc(Br)cn2)c2ccccc21` (stereo unspecified), which slope is on record?
**A.** 0.00494
